Laboratory results from PubChem BioAssay.
For part of these data: Entries with a potency or affinity are not part of this list. Active and inactive are the calls of the source. Unless noted, how the calls were made is not given here.

Tests used:
[1] = antimalarial activity against Dd2 strain (AID 2302;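 active means growth inhibition above 50% at the single 2 µM test dose, taken to imply half-maximal potency below 2 µM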;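 further: 0% = DMSO untreated growth and 100% = chloroquine plus artemisinin killed control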); conditions: P. falciparum Dd2 in RBCs, LDH growth readout, 72 h; at 2 µM; hits give high values
[2] = human hepatoma cell viability loss – ATP luminescence, cytotoxicity control for P. falciparum antimalarial project, primary screen (AID 2303;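 active means inhibition above 50%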;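 further: 0% = DMSO wells and 100% = digitonin-killed cells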); conditions: HepG2 viability, 24-48 h, at 10 µM, hits give high values
[3] = molecular target: L-lactate dehydrogenase (Plasmodium falciparum (isolate CDC / Honduras)) (UniProt Q27743); assay: PfLDH activity inhibition – cell lysate, 3D7 strain, counter-screen for P. falciparum growth inhibition project (AID 2304);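 further: 0% = vehicle and 100% = reference inhibitor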; conditions: P. falciparum 3D7 crude extract, LDH APAD/NBT absorbance; at 2 µM; hits give high values
[4] = inhibition of 3D7 malaria parasite growth – strain 3D7 (AID 2306);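 further: 0% = DMSO wells and 100% = chloroquine plus artemisinin control wells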; conditions: P. falciparum 3D7 erythrocytic growth, LDH absorbance, 72 h; at 2 µM; hits give high values
[5] = molecular target: Calcium-dependent protein kinase 1 (Plasmodium falciparum (isolate 3D7)) (UniProt P62344); assay: PfCDPK1 kinase inhibitors, biochemical, TCAMS library (AID 1159585; cut-off not given, nearly all actives have IC50 up to about 0.98 µM;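 further: inhibitors leave more ATP so luminescence rises with inhibition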); conditions: recombinant PfCDPK1, Kinase-Glo ATP depletion luminescence
[6] = molecular target: Plasmodium falciparum protein kinase 6 (PK6, PF3D7_1337100) (UniProt Q8IDW1); assay: PfPK6 kinase inhibitors, biochemical, TCAMS library (AID 1159586); conditions: recombinant PfPK6, Kinase-Glo ATP depletion luminescence
[7] = molecular target: Protein kinase 7 (PK7), Plasmodium falciparum 3D7 (PF3D7_0213400) (UniProt Q7YTF7); assay: inhibition of Plasmodium PK7 catalytic activity – biochemical, TCAMS antimalarial set, Kinase-Glo luminescence (AID 1159587); conditions: recombinant PfPK7, Kinase-Glo ATP depletion luminescence
[8] = molecular target: Calcium-dependent protein kinase 4 (Plasmodium falciparum (isolate 3D7)) (UniProt Q8IBS5); assay: PfCDPK4 kinase inhibitors, biochemical, TCAMS library (AID 1159588; cut-off not given, nearly all actives have IC50 up to about 0.91 µM); conditions: recombinant PfCDPK4, Kinase-Glo ATP depletion luminescence
Sequence of Calcium-dependent protein kinase 4 (Plasmodium falciparum (isolate 3D7)) (Q8IBS5 whole entry, looked up): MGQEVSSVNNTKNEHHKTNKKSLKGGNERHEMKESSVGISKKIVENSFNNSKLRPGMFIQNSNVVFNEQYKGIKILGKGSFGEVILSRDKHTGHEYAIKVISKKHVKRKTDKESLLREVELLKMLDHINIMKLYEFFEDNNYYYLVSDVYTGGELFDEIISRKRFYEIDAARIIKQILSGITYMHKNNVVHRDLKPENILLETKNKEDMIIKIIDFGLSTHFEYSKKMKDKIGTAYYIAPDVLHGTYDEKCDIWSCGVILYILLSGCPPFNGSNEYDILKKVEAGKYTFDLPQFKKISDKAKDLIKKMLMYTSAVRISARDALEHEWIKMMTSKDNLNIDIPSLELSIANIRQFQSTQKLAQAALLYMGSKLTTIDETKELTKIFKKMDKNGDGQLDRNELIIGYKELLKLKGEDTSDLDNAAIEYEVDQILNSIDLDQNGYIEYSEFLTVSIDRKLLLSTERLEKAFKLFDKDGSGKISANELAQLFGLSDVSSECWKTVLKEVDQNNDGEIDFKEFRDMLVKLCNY

Sequence of Calcium-dependent protein kinase 1 (Plasmodium falciparum (isolate 3D7)) (P62344 whole entry, looked up): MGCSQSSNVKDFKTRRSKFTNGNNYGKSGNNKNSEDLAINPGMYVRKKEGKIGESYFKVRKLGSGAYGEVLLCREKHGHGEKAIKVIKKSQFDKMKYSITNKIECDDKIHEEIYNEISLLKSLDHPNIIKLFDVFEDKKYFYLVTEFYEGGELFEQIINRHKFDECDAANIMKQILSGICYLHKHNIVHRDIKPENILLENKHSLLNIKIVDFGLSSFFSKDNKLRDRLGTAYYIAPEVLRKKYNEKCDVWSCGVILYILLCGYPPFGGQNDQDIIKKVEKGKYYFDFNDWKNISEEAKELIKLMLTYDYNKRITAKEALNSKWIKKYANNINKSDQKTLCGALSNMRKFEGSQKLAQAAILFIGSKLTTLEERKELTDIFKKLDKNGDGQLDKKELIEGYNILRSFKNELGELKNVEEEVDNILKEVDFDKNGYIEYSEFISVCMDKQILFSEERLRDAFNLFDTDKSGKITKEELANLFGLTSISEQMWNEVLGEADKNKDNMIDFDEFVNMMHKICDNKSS
Sequence of Plasmodium falciparum protein kinase 6 (PK6, PF3D7_1337100) (Q8IDW1 1-305): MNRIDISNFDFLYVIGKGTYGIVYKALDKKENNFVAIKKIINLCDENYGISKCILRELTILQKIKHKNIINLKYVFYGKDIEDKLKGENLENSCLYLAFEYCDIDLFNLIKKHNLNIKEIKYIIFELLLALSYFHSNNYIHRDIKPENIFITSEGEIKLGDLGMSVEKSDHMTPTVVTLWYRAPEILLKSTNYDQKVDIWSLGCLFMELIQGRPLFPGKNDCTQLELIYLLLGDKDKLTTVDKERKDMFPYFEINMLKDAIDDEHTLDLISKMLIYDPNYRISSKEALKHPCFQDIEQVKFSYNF
Sequence of L-lactate dehydrogenase (Plasmodium falciparum (isolate CDC / Honduras)) (Q27743 whole entry, looked up): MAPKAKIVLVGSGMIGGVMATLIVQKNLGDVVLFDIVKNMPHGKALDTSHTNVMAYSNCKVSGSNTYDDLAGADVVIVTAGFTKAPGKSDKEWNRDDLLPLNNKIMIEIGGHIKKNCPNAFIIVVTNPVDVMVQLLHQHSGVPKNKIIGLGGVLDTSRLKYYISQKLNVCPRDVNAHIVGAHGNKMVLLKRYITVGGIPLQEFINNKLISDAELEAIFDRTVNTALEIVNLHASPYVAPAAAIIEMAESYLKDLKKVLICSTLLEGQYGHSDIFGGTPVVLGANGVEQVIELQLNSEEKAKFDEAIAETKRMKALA
Sequence of Protein kinase 7 (PK7), Plasmodium falciparum 3D7 (PF3D7_0213400) (Q7YTF7 1-343): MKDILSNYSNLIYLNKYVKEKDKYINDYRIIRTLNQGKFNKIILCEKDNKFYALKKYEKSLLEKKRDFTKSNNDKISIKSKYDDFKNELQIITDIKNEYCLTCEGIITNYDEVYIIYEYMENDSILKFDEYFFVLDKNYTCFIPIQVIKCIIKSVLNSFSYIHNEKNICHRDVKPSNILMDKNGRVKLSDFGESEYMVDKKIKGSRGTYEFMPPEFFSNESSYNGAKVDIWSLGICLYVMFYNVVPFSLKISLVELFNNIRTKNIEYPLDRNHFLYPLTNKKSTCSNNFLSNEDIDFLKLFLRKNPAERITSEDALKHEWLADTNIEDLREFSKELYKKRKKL

COc1ccc(C2(CNCC(O)c3cccc([N+](=O)[O-])c3)CCCCC2)cc1OC (configuration not stated)
inactive: inhibition [2] -2% | inhibition [3] 3% | outcome [5] | outcome [6] | outcome [7] | outcome [8]
active: growth inhibition [1] 85% | growth inhibition [4] 95%

Cc1ccc(/C=C/C(=O)NCCCCCN2CCC(c3c[nH]c4ccccc34)CC2)cc1
inactive: growth inhibition [1] 7% | inhibition [2] 36% | inhibition [3] 0% | outcome [5] | outcome [6] | outcome [7] | outcome [8]
active: growth inhibition [4] 86%

CC(C)(C)c1cc(C(=O)N2CCN(c3ccc(C(F)(F)F)cn3)CC2)n(Cc2ccc(F)cc2)n1
active: growth inhibition [4] 88%
inactive: growth inhibition [1] 26% | inhibition [2] 4% | inhibition [3] -1% | outcome [5] | outcome [6] | outcome [7] | outcome [8]

N[C@@H](Cc1cc(I)c(Oc2ccc(O)c(Cl)c2)c(I)c1)C(=O)O
active: growth inhibition [4] 96%
inactive: growth inhibition [1] -3% | inhibition [2] -4% | inhibition [3] -2% | outcome [5] | outcome [6] | outcome [7] | outcome [8]

COc1cccc(Nc2nc(C)cc(NCc3ccc(-c4c(C)noc4C)cc3)n2)c1
active: growth inhibition [4] 98%
inactive: growth inhibition [1] 42% | inhibition [2] 33% | inhibition [3] -1% | outcome [5] | outcome [6] | outcome [7] | outcome [8]

CC(=O)Nc1ccc(C(=O)Nc2cccc(-c3csc(-c4nc5ccccc5[nH]4)c3)c2)cn1
active: growth inhibition [1] 97% | growth inhibition [4] 101%
inactive: inhibition [2] 6% | inhibition [3] -3% | outcome [5] | outcome [6] | outcome [7] | outcome [8]

Cc1ccoc1C(=O)Nc1cccc(-c2cccc(-c3nc4ccccc4[nH]3)c2)c1
active: growth inhibition [4] 85%
inactive: growth inhibition [1] 20% | inhibition [2] 43% | inhibition [3] -2% | outcome [5] | outcome [6] | outcome [7] | outcome [8]

CC(C)C1=CC(=NOS(=O)(=O)c2ccccc2)C=C(C(C)C)C1=O
inactive: inhibition [2] 23% | inhibition [3] -3% | outcome [5] | outcome [6] | outcome [7] | outcome [8]
active: growth inhibition [1] 74% | growth inhibition [4] 92%

CN(C)CCNCc1cccc(-c2ccc3c(Nc4ccc(F)cc4Cl)ccnc3c2)c1
inactive: inhibition [2] 17% | inhibition [3] 1% | outcome [5] | outcome [6] | outcome [7] | outcome [8]
active: growth inhibition [1] 98% | growth inhibition [4] 102%

O=C(Nc1cccc(CN2CCCN(Cc3ccc(O)cc3)CC2)c1)c1cc2ccccc2o1
inactive: inhibition [2] 10% | inhibition [3] 0% | outcome [5] | outcome [6] | outcome [7] | outcome [8]
active: growth inhibition [1] 62% | growth inhibition [4] 95%

COc1ccc(Cc2nc(N=C(N)Nc3ccccc3)ccc2OC)cc1
inactive: inhibition [2] 40% | inhibition [3] 2% | outcome [5] | outcome [6] | outcome [7] | outcome [8]
active: growth inhibition [1] 68% | growth inhibition [4] 93%

CC(C)(C)c1ccc(O)c(CNC2CCCCC2)c1
active: growth inhibition [1] 98% | growth inhibition [4] 100%
inactive: inhibition [2] 5% | inhibition [3] -2% | outcome [5] | outcome [6] | outcome [7] | outcome [8]

COc1ccccc1N1CCN(C(C(=O)NCc2ccc(C)cc2)c2ccc(C)cc2)CC1 (configuration not stated)
active: growth inhibition [1] 79% | growth inhibition [4] 92%
inactive: inhibition [2] 12% | inhibition [3] 6% | outcome [5] | outcome [6] | outcome [7] | outcome [8]

COc1cc2nc(N3CCC(CNC(=O)c4ccc(-c5cccc(C#N)c5)cc4)CC3)nc(N)c2cc1OC
active: growth inhibition [1] 100% | growth inhibition [4] 100%
inactive: inhibition [2] 18% | inhibition [3] 6% | outcome [5] | outcome [6] | outcome [7] | outcome [8]

O=C(Nc1ccc(F)c(F)c1)c1ccc(CN2CCCN(Cc3cccc(F)c3)CC2)cc1
inactive: growth inhibition [1] 12% | inhibition [3] -6% | outcome [5] | outcome [6] | outcome [7] | outcome [8]
active: inhibition [2] 51% | growth inhibition [4] 83%

CCc1ccccc1N1CCN(CCCC(=O)c2ccc(NC(=O)c3cc(Cl)cc(Cl)c3)cc2)CC1
active: growth inhibition [4] 99%
inactive: growth inhibition [1] 46% | inhibition [2] 16% | inhibition [3] 1% | outcome [5] | outcome [6] | outcome [7] | outcome [8]

CC(C)(C)[C@@H](Nc1ccc(C#N)c2ccccc12)C(=O)NC1(Cc2ccc(O)cc2)CCCC1
active: growth inhibition [1] 74% | growth inhibition [4] 90%
inactive: inhibition [2] 14% | inhibition [3] 0% | outcome [5] | outcome [6] | outcome [7] | outcome [8]

COc1cc(-c2ccc(-c3cnc(N)nc3OC)[nH]2)cc(OC)c1OC
inactive: inhibition [2] -3% | inhibition [3] -2% | outcome [5] | outcome [6] | outcome [7] | outcome [8]
active: growth inhibition [1] 54% | growth inhibition [4] 101%

Cc1cccc2[nH]c(-c3cccc(-c4cccc(CNCCc5ccncc5)c4)c3)nc12
active: growth inhibition [1] 99% | growth inhibition [4] 101%
inactive: inhibition [2] 20% | inhibition [3] -2% | outcome [5] | outcome [6] | outcome [7] | outcome [8]

COc1ccccc1CCNc1nc(C)cc(N[C@@H](Cc2ccccc2)C(=O)NCc2cccs2)n1
inactive: inhibition [2] 18% | inhibition [3] 1% | outcome [5] | outcome [6] | outcome [7] | outcome [8]
active: growth inhibition [1] 73% | growth inhibition [4] 100%

CC(C)N1CCC(N(Cc2ccc(-c3ccc(Cl)cc3)cc2)C(=O)Cn2c(CCc3cccc(F)c3F)nc(=O)c3ccccc32)CC1
inactive: inhibition [3] 5% | outcome [5] | outcome [6] | outcome [7] | outcome [8]
active: growth inhibition [1] 70% | inhibition [2] 61% | growth inhibition [4] 86%

CCNc1cc(C(=O)N[C@@H](Cc2ccccc2)[C@H](O)CNC2(CC(C)C)CC2)cc(N2CCCCS2(=O)=O)c1
inactive: growth inhibition [1] 29% | inhibition [2] -3% | inhibition [3] -5% | outcome [5] | outcome [6] | outcome [7] | outcome [8]
active: growth inhibition [4] 87%

O=C(Nc1ccc(-c2nc3ccccc3[nH]2)cc1)C1CCN(Cc2ccc(F)cc2)CC1
active: growth inhibition [1] 91% | growth inhibition [4] 102%
inactive: inhibition [2] 13% | inhibition [3] 1% | outcome [5] | outcome [6] | outcome [7] | outcome [8]

CCn1cnc2c(N3CCCS3(=O)=O)cc(C(=O)N[C@@H](Cc3ccccc3)[C@H](O)CNC(C)(C)c3cccc(C(F)(F)F)c3)cc21
active: growth inhibition [1] 97% | growth inhibition [4] 99%
inactive: inhibition [2] 9% | inhibition [3] -1% | outcome [5] | outcome [6] | outcome [7] | outcome [8]

COc1ccc(/C=C/c2ccc(-c3c(C)[nH]c(C)c(Cl)c3=O)cc2)cc1OC
inactive: inhibition [2] 12% | inhibition [3] -8% | outcome [5] | outcome [6] | outcome [7] | outcome [8]
active: growth inhibition [1] 96% | growth inhibition [4] 97%

Cc1nc(NCCc2cnc[nH]2)cc(NCc2ccccc2)n1
inactive: growth inhibition [1] 5% | inhibition [2] 5% | inhibition [3] -2% | outcome [5] | outcome [6] | outcome [7] | outcome [8]
active: growth inhibition [4] 100%

CNCCNCc1cccc(-c2ccc(-c3nc4ccccc4[nH]3)s2)c1
active: growth inhibition [4] 99%
inactive: growth inhibition [1] 9% | inhibition [2] 8% | inhibition [3] 0% | outcome [5] | outcome [6] | outcome [7] | outcome [8]

COc1ccc(-c2cccc(NC(=O)c3ccc(Cl)cc3)c2)cc1CN1CCNCC1
active: inhibition [2] 52% | growth inhibition [4] 96%
inactive: growth inhibition [1] 22% | inhibition [3] -3% | outcome [5] | outcome [6] | outcome [7] | outcome [8]

O=C(NCCCCN1CCC(c2ccc3c(c2OCCO)CCCC3)CC1)c1ccc(-c2ccc(C(F)(F)F)cc2)cc1
inactive: growth inhibition [1] 38% | inhibition [3] 6% | outcome [5] | outcome [6] | outcome [7] | outcome [8]
active: inhibition [2] 100% | growth inhibition [4] 98%

Cc1[nH]nc2cc(Nc3ccnc(Nc4cccc(CN5CCOCC5)c4)n3)ccc12
inactive: growth inhibition [1] -10% | inhibition [2] 33% | inhibition [3] -8% | outcome [5] | outcome [6] | outcome [7] | outcome [8]
active: growth inhibition [4] 83%

Cc1ccc2[nH]c3ccccc3c(=O)c2c1
active: growth inhibition [1] 74% | growth inhibition [4] 93%
inactive: inhibition [2] -4% | inhibition [3] -1% | outcome [5] | outcome [6] | outcome [7] | outcome [8]

CCn1cnc2c(N3CCCC3=O)cc(C(=O)N[C@@H](Cc3ccccc3)[C@H](O)CNC3CCCCC3)cc21
inactive: inhibition [2] -2% | inhibition [3] -5% | outcome [5] | outcome [6] | outcome [7] | outcome [8]
active: growth inhibition [1] 94% | growth inhibition [4] 98%

CC(Nc1ccnc2cc(Cl)ccc12)c1ccc(S(N)(=O)=O)cc1 (configuration not stated)
inactive: growth inhibition [1] 21% | inhibition [2] 5% | inhibition [3] 3% | outcome [5] | outcome [6] | outcome [7] | outcome [8]
active: growth inhibition [4] 96%

c1cc(-c2ccc(CNCc3ccsc3)cc2)cc(-c2nc3ccccc3[nH]2)c1
active: growth inhibition [1] 82% | growth inhibition [4] 101%
inactive: inhibition [2] 46% | inhibition [3] 2% | outcome [5] | outcome [6] | outcome [7] | outcome [8]

CN(C)CCC1CCN(CCS(=O)(=O)c2cccc(Nc3ccc(-c4ccsc4)cn3)c2)CC1
active: growth inhibition [4] 97%
inactive: growth inhibition [1] 6% | inhibition [2] 49% | inhibition [3] 0% | outcome [5] | outcome [6] | outcome [7] | outcome [8]

Cc1cc2nc(-c3ccc(/C=C/C(=O)NC4CCN(Cc5ccccc5)CC4)cc3)[nH]c2cc1C
active: growth inhibition [1] 89% | growth inhibition [4] 98%
inactive: inhibition [2] 18% | inhibition [3] -2% | outcome [5] | outcome [6] | outcome [7] | outcome [8]

CCN(CCO)Cc1ccc(-c2ccc(NS(=O)(=O)c3cccc4cccnc34)cc2)cc1
active: growth inhibition [4] 92%
inactive: growth inhibition [1] 16% | inhibition [2] 25% | inhibition [3] 2% | outcome [5] | outcome [6] | outcome [7] | outcome [8]

Cc1ccc(Nc2nc3cc(Nc4ccnc(Nc5ccc(CS(C)(=O)=O)cc5)n4)ccc3o2)cc1
active: growth inhibition [1] 66% | inhibition [2] 54% | growth inhibition [4] 99%
inactive: inhibition [3] 2% | outcome [5] | outcome [6] | outcome [7] | outcome [8]

COc1ccc(Br)cc1/C=C/C(=O)Nc1ccc(C2CCCN(C)C2)cc1 (configuration not stated)
active: growth inhibition [4] 100%
inactive: growth inhibition [1] 35% | inhibition [2] 18% | inhibition [3] -2% | outcome [5] | outcome [6] | outcome [7] | outcome [8]
